Source: PubChem BioAssay AID651956 (Broad Institute, 2012)
Results with a measured potency or affinity are listed apart. Records with an inconclusive call do not appear. Active and inactive are the calls of the source.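 The calls were made as follows: active = in every test run, a fitted half-maximal concentration for signal decrease at or below twice the highest tested concentration; inconclusive = runs disagree, flat 30 to 70% decrease, or poor fit; inactive = the rest.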

experiment: miR-122 activators in hepatoma reporter cells, dose response, cell-based, Huh7 psiCHECK-miR122, Renilla luciferase, cherry-picked (AID 651956); conditions: 48 h; series mostly up to 35 µM;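 also: Renilla luciferase from a miR-122 sensor reporter so lower signal means miR-122 activation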

Structure (SMILES)	outcome
O=C(Nc1ccc(F)cc1)N1C[C@@H]2[C@H](c3ccccc31)[C@H](CO)N2C(=O)Cc1ccccc1	inactive
CCCNC(=O)Nc1ccc2c(c1)C(=O)N(C)[C@@H]1CC[C@H](CC(=O)O)O[C@H]1CO2	inactive
CSc1cccc(NS(=O)(=O)c2ccccc2)c1	inactive
COCC(=O)N(C[C@H]1[C@H](c2ccccc2)[C@H](CO)N1C(=O)NC(C)C)C(C)C	inactive
CC(C)Oc1ccc(CNCCC2(C(C)C)CCOC(C)(C)C2)cc1 (stereo not drawn)	inactive
CCCNC(=O)N1C[C@@H]2[C@H](c3ccccc31)[C@@H](CO)N2C(=O)C1CCOCC1	inactive
CCCNC(=O)C[C@@H]1CC[C@@H]2[C@@H](COc3ccc(NC(=O)c4ccc(C(F)(F)F)cc4)cc3C(=O)N2C)O1	inactive
CN1C(=O)c2cc(NC(=O)Nc3ccccc3F)ccc2OC[C@@H]2O[C@H](CC(=O)O)CC[C@@H]21	inactive
O=C(COc1cccc2ccccc12)Nc1nc2ccccc2[nH]1	inactive
C[C@H]1CN([C@@H](C)CO)S(=O)(=O)c2ccc(C3=CCCC3)cc2O[C@H]1CN(C)Cc1cccnc1	inactive
COc1nnc(-c2ccc(N3CCOCC3)c(NC(=O)c3ccccc3)c2)c2ccccc12	inactive
CCOC(=O)C1CCN(C(c2cccnc2)c2c(NC(=O)c3ccco3)sc(C)c2C)CC1 (stereo not drawn)	inactive
CN1C(=O)c2cc(NC(=O)C3CC3)ccc2OC[C@@H]2O[C@H](CC(=O)NC3CCC3)CC[C@H]21	inactive
O=C(CC(F)(F)F)N1C[C@@H]2[C@H](c3ccccc31)[C@@H](CO)N2C(=O)C1CCCC1	inactive
CN1C(=O)c2cc(NC(=O)c3cccs3)ccc2OC[C@@H]2O[C@@H](CC(=O)NCCN3CCCCC3)CC[C@H]21	inactive
CCC(=O)N(C)C[C@@H]1[C@@H](c2ccccc2)[C@H](CO)N1Cc1cccnc1	inactive
CN(Cc1ccccc1)C(=O)COC(=O)c1ccccc1Nc1ccccc1	inactive
CNC(=O)C[C@@H]1CC[C@H]2[C@@H](COc3ccc(NC(=O)c4ccc(C(F)(F)F)cc4)cc3C(=O)N2C)O1	inactive
O=C(C1CC1)N1C[C@H]2[C@@H](c3ccccc31)[C@H](CO)N2C(=O)c1ccccc1F	inactive

Structure (SMILES)	outcome
CCCCC(=O)NC(c1ccccc1OC)c1ccc2cccnc2c1O (stereo not drawn)	inactive
COc1cccc(NC(=O)N2[C@H](CO)[C@@H](c3ccccc3)[C@H]2CNCC(C)C)c1	inactive
CC(=O)Nc1ccc2c(c1)C(=O)N(C)[C@@H]1CC[C@@H](CC(=O)NCc3ccc(Cl)cc3)O[C@H]1CO2	inactive
CCCNC(=O)C[C@H]1CC[C@H]2[C@@H](COc3ccc(NC(=O)c4cc(F)cc(F)c4)cc3C(=O)N2C)O1	inactive
CN1CCN(c2ccc(Cl)cc2NC(=O)c2ccc(S(=O)(=O)N3CCCCCC3)cc2)CC1	inactive
CC(=O)N1[C@H](CN(C(=O)c2ccc(F)cc2)C(C)C)[C@H](c2ccccc2)[C@@H]1CO	inactive
Cc1c(CC(=O)NCCCC(=O)O)c(=O)oc2cc3occ(-c4ccccc4)c3cc12	inactive
COc1ccc(-c2oc3ncnc(NCCCN4CCOCC4)c3c2-c2ccc(OC)cc2)cc1	inactive
CNC(=O)C[C@@H]1CC[C@@H]2[C@@H](COc3ccc(NC(=O)c4ccccc4F)cc3C(=O)N2C)O1	inactive
CN1C(=O)c2cc(NC(=O)c3cccc(F)c3)ccc2OC[C@@H]2O[C@H](CC(=O)NC3CCC3)CC[C@@H]21	inactive
COc1ccc(CNC(=O)C[C@H]2CC[C@H]3[C@H](COc4ccc(NC(=O)C(C)C)cc4C(=O)N3C)O2)cc1	inactive
CN1C(=O)c2cc(NC(=O)c3cccs3)ccc2OC[C@@H]2O[C@@H](CC(=O)O)CC[C@H]21	inactive
CCNC(=O)C[C@H]1CC[C@H]2[C@@H](COc3ccc(NS(C)(=O)=O)cc3C(=O)N2C)O1	inactive
C[C@@H]1CN([C@@H](C)CO)C(=O)c2cccc(NC(=O)Nc3ccc4c(c3)OCO4)c2O[C@@H]1CN(C)Cc1ccc(Oc2ccccc2)cc1	inactive
Cc1cc(C(=O)Nc2ccc3c(c2)C(=O)N(C)[C@@H]2CC[C@@H](CC(=O)N[C@H](C)c4ccccc4)O[C@H]2CO3)no1	inactive
CCNC(=O)Nc1ccc2c(c1)C(=O)N(C)[C@H]1CC[C@H](CC(=O)NCc3ccccc3F)O[C@H]1CO2	inactive
C/C=C/c1ccc([C@@H]2[C@@H](CN(C)C(=O)CC)N(C(=O)NC(C)C)[C@H]2CO)cc1	inactive
CCOc1ccc(-c2nnc(SCC(=O)Nc3ccc4c(c3)c3ccccc3n4CC)n2N)cc1	inactive
COc1ccccc1C#Cc1ccc2c(c1)O[C@H](CN(C)Cc1cccnc1)[C@H](C)CN([C@@H](C)CO)S2(=O)=O	inactive
